HPGD inh: qHTS Assay for Inhibitors of HPGD (15-Hydroxyprostaglandin Dehydrogenase); 150,000 compounds, 4.3% hits; 15-hydroxyprostaglandin dehydrogenase [NAD(+)] (Homo sapiens), P15428; purified HPGD, NADH fluorescence kinetic, PGE2 substrate; AID 894, 2007; Potency, µM, most hits filed as inhibitors
Target sequence (P15428 whole entry, looked up): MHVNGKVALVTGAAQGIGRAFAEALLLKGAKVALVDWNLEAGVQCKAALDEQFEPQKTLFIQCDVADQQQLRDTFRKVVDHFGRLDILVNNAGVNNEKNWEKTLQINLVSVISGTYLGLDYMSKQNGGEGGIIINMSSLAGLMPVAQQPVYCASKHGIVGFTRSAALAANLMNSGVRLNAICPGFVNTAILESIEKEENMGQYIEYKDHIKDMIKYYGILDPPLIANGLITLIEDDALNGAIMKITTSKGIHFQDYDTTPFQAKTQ
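NADH formation kinetics: reaction with 30 uM PGE2 and 1 mM NAD+ (final), 20 nM enzyme, Tris-HCl pH 8 with Tween 20, after 15 min compound preincubation at room temperature. Fluorescence change, last versus first of five reads.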
ALDH1A1 block: qHTS Assay for Inhibitors of Aldehyde Dehydrogenase 1 (ALDH1A1). AID 1030, 2008. Purified ALDH1A1, NADH fluorescence, propionaldehyde substrate. Potency, µM (titrated, usually from 75.3 µM), most hits filed as inhibitors. 220,000 compounds, 7.3% hits. Aldehyde dehydrogenase 1A1 (Homo sapiens), P00352
PNC assembly inh: High Content Assay for Compounds that inhibit the Assembly of the Perinucleolar Compartment | PC3M PTB-GFP, PNC prevalence imaging, 16 h; stronger effect = lower value | activity change (PNC), negative = inhibition, % at 10 µM | 140,000 compounds, 3.1% hits | AID 2417, 2010;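 active means readout at or below -70, meaning at least 70% loss of cells showing the perinucleolar compartment, a nuclear body marking cancer cells; inconclusive means readout between -30 and a set limit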
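PC3M cells stably expressing PTB-GFP, 750–1000 cells/well, treated 16 h at 37 °C with compound (23 nl of library stock), in duplicate. After paraformaldehyde fixation and Hoechst stain, imaged at 20x; PNC prevalence scored by image analysis.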
Numbers stand for hits; - = inactive; ? = inconclusive; . = not tested or not shown; [ ] = another dose, or the depositor's remark. A selection: hits, their analogues and other compounds. The true share with any hit is near 11%. Unless noted, the call rests on the fitted dose curve; in most records, active means well fitted inhibition curve with a large enough effect (not every such curve was filed as active); inconclusive means small, poorly fitted or top-dose-only effect, or another doubt; inactive means no such curve, though single readings can be large or run the other way.

SMILES	HPGD inh	ALDH1A1 block	PNC assembly inh
CC(=O)c1c[nH]c2ccc(C)cc2c1=O	-	-	-86.7
COc1ccccc1N/C(N)=N/c1nc(C(F)(F)F)cc(=O)[nH]1	.	-	.
CC(=O)Nc1ccc(N/C=C/C(=O)c2ccco2)cc1	25.1µM	4.47µM	?
CC(C)[C@H](O)CC[C@@H](C)C1CC[C@H]2C3CC=C4C[C@@H](O)CC[C@]4(C)C3CC[C@]12C (some centres not stated)	.	-	.
CC(Sc1nnnn1C)C(=O)Nc1ccc2c(c1)OCCO2 (configuration not stated)	.	-	.
CCc1ccc(-c2nc(C(N)=O)c3[nH]c(=O)n(-c4ccccc4OC)c3n2)cc1	?	?	-106
O=C(CCC1CCCN(C(=O)c2ccsc2)C1)NCc1ccc(F)c(F)c1 (configuration not stated)	.	-	.
O=C(c1ccc(S(=O)(=O)N2CCCCC2)cc1)N1CCN(c2ccccc2)CC1	-	-	-
Cc1ccc(-c2noc(C3CCCN(S(=O)(=O)c4ccc5ccccc5c4)C3)n2)o1 (configuration not stated)	20µM	23.8µM	-
Cc1oc(=O)c(NC(=O)c2ccccc2)cc1C(=O)c1ccccc1	-	17.8µM	-
O=C(Nc1ccc2ccccc2c1)c1cn(-c2ccccc2)nc1-c1cccs1	?	?	-
O=C(CSc1nnc(-c2cnccn2)n1Cc1ccco1)c1ccccc1	15.8µM	-	-
COc1cc(/C=c2\sc3nc(=O)c(-c4ccccc4)nn3c2=O)ccc1OCCC(C)C	-	?	-
COc1cc([N+](=O)[O-])ccc1NC(=O)C[n+]1cccc(C)c1	-	?	-
CCOCCCNCc1cc(Cl)cc(Cl)c1OCC	.	-	.
O=c1c2cnn(-c3ccccc3)c2nnn1/N=C/c1cccnc1	-	0.4µM	-
O=C(/C=C/c1cn(-c2ccccc2)nc1-c1cccc(Cl)c1)N1CCN(c2ccccn2)CC1	.	-	.
CC(C)=CC(=O)OCC(=O)NC1CCCc2ccccc21 (configuration not stated)	.	-	.
O=C(NCCc1c[nH]c2ccccc12)C1CCN(c2nnc(N3CCCC3=O)s2)CC1	-	0.32µM	-
Cc1cc(C(=O)Nc2sc3c(c2C#N)CCCCC3)cs1	?	?	-
CC1C/C(=C\c2cccnc2)C(=O)/C(=C/c2cccnc2)C1 (configuration not stated)	-	-	-116
CCCCC(=O)NC(NC(=S)N1CCCCCC1)C(Cl)(Cl)Cl (configuration not stated)	-	-	-
Cc1nn(-c2cccc(C(F)(F)F)c2)c(=O)c2noc(C)c12	.	-	.
Cc1cc(CNC(=O)C(C)Cc2ccccc2)nn1C (configuration not stated)	-	-	-
Cn1ncc2c(Nc3ccc([N+](=O)[O-])cc3)nc(Cl)nc21	.	-	.
SMILES	HPGD inh	ALDH1A1 block	PNC assembly inh
Cc1ccc(NC(=O)CN(C)C(=O)COc2c(Cl)cc(Cl)c3ccc(C)nc23)cc1	-	-	-
Cc1sc2c3ccsc3ccc2[n+]1C	.	4.5µM	.
Cc1ccccc1-n1ncc(C(C)NC(=O)c2ccccc2)c1C (configuration not stated)	.	-	.
O=C(Nc1ccc(Br)cn1)c1cccc2c1-c1ccccc1C2=O	.	-	.
NC(=NCCc1ccccc1)NS(=O)(=O)c1ccc2ccccc2c1	-	-	-
O=C(C1CC1)N1CCN(c2ccnc3cc(Cl)ccc23)CC1	.	-	.
COc1ccc(NC(=O)c2cc([N+](=O)[O-])ccc2N2CCCC2)cc1	.	-	.
CCCN1C(=O)/C(=N\OCC(=O)NC23CC4CC(CC(C4)C2)C3)c2ccccc21	16µM	0.28µM	-
CCOC(=O)c1c(NC(=O)C2C3C=CC(CC3)C2C(=O)O)sc(C)c1CC (configuration not stated)	-	-	-
Fc1c(F)c(F)c(CSc2nc3ccccc3[nH]2)c(F)c1F	-	-	-
CC1=CC(C)(C)N2C(=O)C3(C(C#N)=C(N)Oc4cc(O)ccc43)c3c(C)c(C)cc1c32 (configuration not stated)	-	-	-
CCc1ccc(N2CC(C(=O)Nc3cc(C)on3)CC2=O)cc1 (configuration not stated)	.	-	.
O=C(NNS(=O)(=O)c1ccc(Br)cc1)c1cccs1	.	-	.
O=c1cc(N2CCCCCC2)[nH]c(=O)n1-c1ccccc1Cl	.	-	.
Cc1ccccc1S(=O)(=O)c1c(C)cc(C)n(C)c1=O	.	-	.
C=CC[C@@H]1C=C[C@@H](O/N=C(/C)CCC(=O)OC[C@@H]2O[C@H](c3ccccc3)C=C[C@@H]2Oc2ccc(OC)cc2)[C@@H](CO)O1	.	-[13.5 µM]	.
COc1cccc(/C=N/n2c(-c3ccco3)nc3ccccc3c2=O)c1	-	?	-
COc1ccccc1OCCCOc1ccc([N+](=O)[O-])cc1Cl	16µM	-	-
COC(=O)c1cc(NC(=O)c2cccc(C(F)(F)F)c2)c(=O)oc1C	.	-	.
COc1ccc(CCNC(=S)Nc2cccc(C)c2)cc1	-	-	-
COc1ccc(C)cc1NC(=O)C1CCN(S(=O)(=O)c2cccc3cccnc23)CC1	-	-	?
CCSc1nnc(C)c(=O)n1COC(=O)c1ccc(S(=O)(=O)N2CCCC2)cc1	-	-	-
CC(C)NC(=O)CSCc1ccccc1Cl	-	-	-
O=S(=O)(Nc1ccc(S(=O)(=O)Nc2ccccc2)cc1)c1ccccc1	-	?	-
O=C(C(=O)N1CCN(c2cccc(Cl)c2)CC1)N1CCCCC1	.	-	.
SMILES	HPGD inh	ALDH1A1 block	PNC assembly inh
Cc1ccc(C(=O)OCc2cc3ccccc3[nH]c2=O)cc1	-	-	-
Cc1ccc2cc(CN(Cc3ccco3)C(=O)c3ccccc3)c(=O)[nH]c2c1C	-	?	-
CC(=O)c1cccc(NC(=O)COC(=O)C2=COCCO2)c1	.	-	.
CCc1nnc(NS(=O)(=O)c2ccc(N/C=C\C(=O)c3ccc(C)cc3)cc2)s1	25µM	?	-
CCOc1ccc(OCCn2nnc3ccccc3c2=O)cc1	.	-	.
COc1ccc(C2C(C(=O)Nc3cccnc3)=C(C)Nc3nc(-c4cccs4)nn32)cc1OC (configuration not stated)	-	-	-108.4
Cc1ccccc1Oc1nc(-c2ccccn2)nc2ccccc12	.	-	.
O=C(Cc1ccc(Cl)cc1)Nc1ccc2c(c1)C(=O)NC2=O	.	-	.
CCOC(=O)C1=C2NC(=O)c3ccccc3N2C(=O)C1	.	25µM	.
CCOC(=O)c1c(NC(=O)CNCCOC)sc2c1CCCC2	-	25.1µM	-
C=CCn1c(SCc2cc([N+](=O)[O-])cc3c2OCOC3)nc2cc(C(=O)O)ccc2c1=O	.	10µM	.
COc1ccc(-c2csc(NNC3=NCCCCC3)n2)cc1	.	13µM	.
COc1cc(/C=C2/C(=O)CNC2=O)ccc1O	.	12.6µM	.
COC(=O)c1ccc(Nc2cc(C)nc3nc(C)nn23)cc1	-	-	-
COC(=O)C1=C(C)Nc2c(c(=O)n(C)c(=O)n2C)C1c1ccc(Cl)cc1 (configuration not stated)	?	-	?
CC(C)C[C@H](N)C(=O)N[C@H](C(=O)N[C@H](C(=O)N[C@@H](Cc1ccc(O)cc1)C(=O)N1CCC[C@H]1C(=O)N[C@@H](Cc1c[nH]c2ccccc12)C(=O)N[C@H](C(=O)N[C@@H](CCC(N)=O)C(=O)N[C@@H](CCCN=C(N)N)C(=O)O)[C@@H](C)O)C(C)C)C(C)C	.	-	.
Cc1ccc(N/N=C2/CCCNC2=O)cc1	-	22.4µM	-

Assay outcomes from PubChem.
